The structures appear in SMILES notation. Results filed as inconclusive are left out. Where a call stands in place of a potency, no number is given. The source made the active and inactive calls. Calls come from the whole dose curve; as a rule, active = well fitted cell-killing curve with a large enough effect; inconclusive = small, poorly fitted or top-dose-only effect; inactive = no such curve, though single readings can be large or run the other way.

Results on 10 compounds are retold here after PubChem BioAssay (NCATS).
Potency is the fitted concentration of half-maximal effect.

A short description of the assay: qHTS of pediatric cancer cell lines to identify multiple opportunities for drug repurposing: Primary screen for Rh41 cells (AID 1347108). Note: nearly all actives have a fitted effect of over 70% in size. Particulars: Rh41 rhabdomyosarcoma viability, CellTiter-Glo luminescence, 48 h; series mostly up to 46 µM. An outline of the steps:
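Following a 5-hour attachment period, cells at 500-1,000/well received compounds and were cultured for 48 hours. CellTiter-Glo was added and luminescence read to estimate viable, metabolically active cells.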
(In qHTS, concentration-response curves come from the screen itself.)
For the compound `O=c1[nH]c2cc(Cl)ccc2n1C1CCNCC1`, the Potency result is “inactive”. The entry for `Oc1c(Br)cc(Br)cc1Br` is “inactive”; for `O=C1CN2CCOC2(c2ccccc2Cl)c2cc(Cl)ccc2N1` (stereo not given) it is “inactive”; for `Nc1ccccc1C(=O)OCC(O)CO` (stereo not given) it is “inactive”. On to `CC1=C2[C@H]3OC(=O)[C@@H](C)[C@@H]3CC[C@@]2(C)C=CC1=O`, for which the Potency entry was “inactive”. As to `COc1cc(N)c(Cl)cc1C(=O)NC1CN2CCC1CC2` (stereo not given), the Potency entry was “inactive”. The same measure for `CC(Cc1ccc2c(c1)OCO2)NO` (stereo not given): “inactive”; for `COc1cc(C[C@@H](C)N)c(OC)cc1Br`: “inactive”. The same measure for `COP(=S)(OC)Oc1ccc(S(N)(=O)=O)cc1`: “inactive”; for `CC(=O)OC1(c2ccccc2)CCN(CCc2ccccc2)CC1`: 49.5 µM (active).
